Assay outcomes deposited in PubChem by National Center for Advancing Translational Sciences (NCATS).
AmpC inh detg: qHTS Inhibitors of AmpC Beta-Lactamase (assay with detergent); Potency, µM (doses to about 114 µM), usual class: inhibitors; 0.041% of 370,000 active; AID 485294, 2010; AmpC hydrolysis of nitrocefin, absorbance 480 nm, 0.01% Triton; P00811; note: nearly all actives have a fitted effect of over 25% in size
Target sequence (P00811 whole entry, looked up): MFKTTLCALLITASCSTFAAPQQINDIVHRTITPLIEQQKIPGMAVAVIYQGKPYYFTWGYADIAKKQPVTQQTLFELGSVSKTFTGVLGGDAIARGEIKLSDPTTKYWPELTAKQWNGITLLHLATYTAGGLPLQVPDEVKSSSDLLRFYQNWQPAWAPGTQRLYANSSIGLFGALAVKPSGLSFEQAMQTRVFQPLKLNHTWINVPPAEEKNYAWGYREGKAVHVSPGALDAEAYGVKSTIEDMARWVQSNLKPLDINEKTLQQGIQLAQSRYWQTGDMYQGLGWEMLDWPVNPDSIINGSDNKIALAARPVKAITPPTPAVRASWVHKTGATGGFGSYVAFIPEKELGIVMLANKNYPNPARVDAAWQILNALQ
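20 mM phosphate pH 7.0 + 0.01% (detergent screen) or 0.0001% Triton X-100; 5.3 nM AmpC reagent; cpd preinc 15 min RT; nitrocefin (800 uM stock) to start; A480 q20 s × 4 min; Activity was normalised to no-enzyme and no-compound control wells.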
AmpC inh no detg: qHTS Inhibitors of AmpC Beta-Lactamase (assay without detergent). AID 485341, 2010. AmpC nitrocefin hydrolysis, absorbance 480 nm, 0.0001% Triton. Potency, µM (titrated, usually from 57.1 µM), most hits filed as inhibitors. 0.52% of 330,000 active; note: nearly all actives have a fitted effect of over 20% in size
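20 mM phosphate pH 7.0 + 0.01% (detergent screen) or 0.0001% Triton X-100; 5.3 nM AmpC reagent; cpd preinc 15 min RT; nitrocefin (800 uM stock) to start; A480 q20 s × 4 min; Activity was normalised to no-enzyme and no-compound control wells.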
Giardia FBPA inh: qHTS Assay for Inhibitors of Fructose-1,6-bisphosphate Aldolase from Giardia Lamblia. A8B2U2. purified Giardia FBPA. Potency, µM (series often up to 59.6 µM), usual class: inhibitors. 0.71% of 290,000 active. AID 2451, 2010; note: nearly all actives have a fitted effect of over 55% in size
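Giardia FBPA (40 nM reagent) was preincubated 10 min at RT with compound (up to 57.5 uM final), then substrate plus GAPDH/TPI/NAD/arsenate coupling system with diaphorase/resazurin was added; resorufin fluorescence (525/598 nm) was read after 20 min.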
SARS PLpro yeast: qHTS of Yeast-based Assay for SARS-CoV PLP; S. cerevisiae expressing SARS-CoV PLpro, growth rescue; Potency, µM (series often up to 32.9 µM), hits mostly activators; 0.19% of 330,000 active; AID 485353, 2010; calls by dose curve; note: nearly all actives have a fitted effect of over 55% in size
Hits are given with their value; - = inactive; ? = inconclusive; . = no result given; ! = a repeat was not active. Compounds with a hit are over-represented: about 1.1% of the library has one in this group of screens. Unless noted, calls come from the whole dose curve; as a rule, active = well fitted curve in the direction sought with a large enough effect; inconclusive = small, poorly fitted or top-dose-only effect, or another doubt; inactive = no such curve, though single readings can be large; an effect the other way counts as inactive or inconclusive.

SMILES | AmpC inh detg | AmpC inh no detg | Giardia FBPA inh | SARS PLpro yeast
CC(=O)NC(=S)Nc1ccc(S(=O)(=O)N2CCOCC2)cc1 | - | - | - | -
O=C(O)CC1(CC(=O)N2CCC(C(=O)O)CC2)CCCC1 | 44.7µM | - | - | -
CC(C)CN(CC(C)C)S(=O)(=O)c1ccc(C(=O)Nc2sc3c(c2C(N)=O)CCN(C(C)C)C3)cc1 | - | . | . | .
O=C(Cn1cc2c(n1)CCCC2)NCc1ccccn1 | - | 3.55µM | - | -
Cc1c2c(=O)n(-c3nc4ccccc4s3)nc-2cc(O)n1Cc1ccccc1 | - | 16µM | - | -
CC1Oc2ccccc2N(CC(=O)NCCc2ccccc2)C1=O (configuration not stated) | 40µM | - | - | -
COC(=O)c1ccc(-c2ccc(C(c3c(C)[nH][nH]c3=O)c3c(C)[nH][nH]c3=O)o2)cc1 | ? | - | 4.5µM | -
Cc1ccc(C)c(NC(=O)CSc2nc3nc(-c4cccs4)cc(C(F)(F)F)c3c(=O)[nH]2)c1 | - | 3.5µM | - | -
Cc1ccnc(NC(=O)C2CCC(CNc3c(N4CCCC4)c(=O)c3=O)CC2)c1 (configuration not stated) | ? | 2.24µM | - | -
O=C(CSc1nccc(-c2cccs2)n1)Nc1ccc(Cl)cc1 | - | - | - | -
C=CCn1c(SCC(=O)c2ccc(O)c(O)c2)nnc1-c1cccc(Cl)c1 | - | - | . | -
CCOC(=O)N1CC(C)N(/[N+]([O-])=N/Oc2ccc([N+](=O)[O-])cc2[N+](=O)[O-])CC1C (configuration not stated) | . | . | - | .
NNc1nc(C(F)(F)F)nc2ccccc12 | - | - | ? | -
O=C(Oc1ccccc1)C1O[C@@H]1c1ccccc1 (some centres not stated) | . | . | - | .
COc1cc(C(=O)O[C@H]2C/C(C)=C/CC/C(C)=C/[C@@H](O)C2C(C)C)ccc1O (some centres not stated) | . | . | - | .
Cc1[nH][nH]c(=O)c1C(c1ccc(-c2cccc(C(=O)O)c2)o1)c1c(C)[nH][nH]c1=O | - | - | 20µM | -
COc1ccc(C(=O)NC(=S)NNC(=O)c2cccnc2)cc1 | - | - | - | -
CCC(=O)NC(NC(=S)Nc1cccc2cccnc12)C(Cl)(Cl)Cl (configuration not stated) | ? | - | - | -
C=CCN=c1scc(-c2ccco2)n1/N=C/c1ccc(O)c(O)c1O | - | 4.47µM | 22.3µM | -
COc1ccc(CNC(=O)Cn2cc3c(n2)CCCCC3)cc1 | - | 7.08µM | - | -
NN1C(=O)/C(=C\c2ccco2)SC1=S | - | - | 6.3µM | -
CSc1ccc(C=NNc2ccc(S(=O)(=O)Nc3ccccc3C(=O)O)cc2[N+](=O)[O-])cc1 | . | - | . | -
NC(CO)C(=O)NNCc1ccc(O)c(O)c1O (configuration not stated) | ? | - | 7.92µM | ?
Cc1ccc(-n2c(C)cc(/C=N/NC(=O)c3ccncc3)c2C)cc1 | - | - | - | -
CC(C)(C)[C@@H](O)C(Cc1ccc(Cl)cc1)n1cncn1 (some centres not stated) | . | . | - | .
SMILES | AmpC inh detg | AmpC inh no detg | Giardia FBPA inh | SARS PLpro yeast
O=C(Nc1cccc(-c2ccc(N3CCOCC3)nn2)c1)c1ccc([N+](=O)[O-])cc1 | - | 31.6µM | . | -
O=C(Nn1c(C2CCCCC2)nc2ccccc2c1=O)c1ccc([N+](=O)[O-])cc1Cl | - | 14µM | - | -
CCOc1ccccc1C(=O)N(Cc1ccc(N(C)C)cc1)Cc1ccco1 | - | . | . | .
Cc1cc(C)n(-c2nc(C)c(C)c(=O)n2CC(=O)Nc2ccc(Cl)c(Cl)c2)n1 | - | . | . | .
CCC(SC1=NCCS1)C(=O)Nc1nnc(-c2ccccc2OC)s1 (configuration not stated) | - | 10µM | - | -
COc1ccc(-c2coc3cc(O)ccc3c2=O)c(O)c1O | . | . | 18µM | .
CCC(CC)c1nn2c(N)c(/C=C3\C(C)=Nc4ccccc43)c(=O)nc2s1 | - | 7.94µM | - | -
Cc1ccnc2c(N3C(=O)C4C5C=CC(C5)C4(C)C3=O)cccc12 (configuration not stated) | ? | 7.08µM | - | -
O=C(/C=C/c1ccc(O)cc1)c1ccccc1O | . | . | - | .
COCCN=c1scc(-c2ccco2)n1/N=C/c1ccc(O)c(O)c1O | - | ? | 17.7µM | ?
Cc1[nH][nH]c(=O)c1C(c1ccc(-c2ccccc2C(=O)O)o1)c1c(C)[nH][nH]c1=O | - | - | 7.9µM | -
C=CCN(CC=C)S(=O)(=O)c1ccc(NC(=S)NC(=O)c2ccco2)cc1 | - | 35.5µM | - | -
Cn1c(SCc2ccccc2)nnc1-c1c[nH]c2ccccc12 | ? | 25.1µM | - | -
CCOC(=O)C1=C(O)c2ccccc2C(=O)/C1=C\c1ccc(CC)cc1 | - | - | 7.9µM | -
COCCCNC(=O)CN1C(=O)c2c(c3ccccc3n2C)C1c1ccc(OC)cc1 (configuration not stated) | - | . | . | .
NS(=O)(=O)c1ccc(N2N=C(c3ccc(Br)cc3)CC2c2ccc(F)cc2)cc1 (configuration not stated) | - | 5.62µM | - | -
Cc1noc(/C=C/c2ccccc2F)c1S(=O)(=O)N1CCC(C(=O)N(C)Cc2ccco2)CC1 | - | . | . | .
O=C(NCCC1CCCCN1S(=O)(=O)c1ccccc1)C(=O)NCc1ccccc1F (configuration not stated) | - | - | . | -
O=C1Nc2ccccc2Oc2cc(Oc3ccccc3)ccc21 | - | 10µM | . | -
Cc1cccc(OCCOCCSc2ncccn2)c1 | - | - | - | -
CC[C@H](C)[C@H](NC(=O)[C@H](CCC(=O)O)NC(=O)CNC(=O)[C@@H](NC(=O)[C@H](CCC(=O)O)NC(=O)[C@H](CCC(=O)O)NC(=O)[C@H](CC(C)C)NC(=O)CNC(=O)[C@@H]1CCCN1C(=O)[C@H](CCC(=O)O)NC(=O)[C@@H](N)[C@@H](C)O)C(C)C)C(=O)N[C@@H](CCC(=O)O)C(=O)N[C@@H](CCC(N)=O)C(=O)N[C@@H](CCCCN)C(=O)N[C@@H](CCC(N)=O)C(=O)N[C@@H](CC(C)C)C(=O)N[C@@H](CCC(N)=O)C(=O)O | . | . | - | .
CCCCNC(=O)NS(=O)(=O)c1ccc(C(=O)O)cc1 | . | . | - | .
CC(C)[C@H](NC(=O)[C@@H]1CSSC[C@H](NC(=O)[C@H](CC(=O)O)NC(=O)[C@H](C)NC(=O)[C@@H](NC(=O)CNC(=O)[C@H](C)N)[C@@H](C)O)C(=O)N[C@@H](Cc2ccccc2)C(=O)N[C@@H](Cc2c[nH]c3ccccc23)C(=O)N[C@@H](CCCCN)C(=O)N[C@@H](Cc2ccc(O)cc2)C(=O)N1)C(=O)O | . | . | - | .
